Hit rate of the full screen: of about 340,000 compounds, about 12,000 (3.5%) were called active. About 18% were inconclusive and are not listed. Calls follow the shape of the dose curve; as a rule, active = well fitted inhibition curve with a large enough effect; inconclusive = small, poorly fitted or top-dose-only effect, or another doubt; inactive = no such curve, though single readings can be large or run the other way. Shown is part of a subset that was picked to be rich in actives.
assay: qHTS Assay for Inhibitors of Hepatitis C Virus (HCV); settings: Huh7.5.1 HCVcc-Cre infection, luciferase reporter, 44 h; series mostly up to 41.8 µM; activity change, negative = inhibition: at the top concentration
Summary of the method: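 A cell-based infection assay in which seeded cells (1,000 per well) receive test compound after 4 h, are inoculated with HCVcc-Cre at approximately 0.5 moi, and are incubated 44 h before luminescence detection.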
% is scaled to controls: 0 for no effect and ±100 for the full control effect; potency is read from the fitted curve at half-maximal effect.

Compound | activity change, negative = inhibition | Potency
Cc1ccccc1NC(=O)Cc1nc(COC(=O)c2cccnc2Cl)cs1 | -13.6% (inactive) | 
COc1ccc(Cl)cc1C(=O)OCC(=O)NCc1cccs1 | 9.75% (inactive) | 
O=C(NCCc1ccc(F)cc1)c1n[nH]c2ccccc12 | -2.17% (inactive) | 
COc1ccccc1OCc1ccc(C(=O)N2CCN(C)CC2)o1 | 10.2% (inactive) | 
O=C(COC(=O)COc1ccccc1F)Nc1cccc(S(=O)(=O)N2CCCCC2)c1 | 2.99% (inactive) | 
Cn1c(=O)c2c(nc(Br)n2CCSc2nc3ccccc3o2)n(C)c1=O | -24% (inactive) | 
Cc1cc(C)n2nc(C(=O)OCC(=O)N(CCC#N)c3ccc(F)cc3)nc2n1 | 24.9% (inactive) | 
COc1ccccc1N1CCN(C(=O)c2ccc(S(=O)(=O)N3CCCCC3)cc2)CC1 | 0.986% (inactive) | 
O=C(COC(=O)C1(c2ccc(F)cc2)CCCC1)N1CCNC1=O | 4.76% (inactive) | 
O=C(CCNS(=O)(=O)c1ccccc1C(F)(F)F)Nc1ccncc1 | 8.22% (inactive) | 
Cc1cc(C)cc(NC(=O)C2CCCN(S(=O)(=O)c3ccc4[nH]c(=O)ccc4c3)C2)c1 (stereo not given) | -21.5% (inactive) | 
COc1ccc(C)cc1NC(=O)CN1c2cccc3cccc(c23)S1(=O)=O | -27% (inactive) | 
Cc1cc(C(=O)OCC(=O)N2C(C)CCCC2C)c2ccccc2n1 (stereo not given) | -14.7% (inactive) | 
COc1ccc2nc3n(c(=O)c2c1)-c1cc(C)ccc1C(=O)NC3Cc1ccc(O)cc1 (stereo not given) | 15.7% (inactive) | 
O=C(COc1ccc([N+](=O)[O-])cc1Cl)Nc1ccc2[nH]c(=O)[nH]c2c1 | 1.57% (inactive) | 
O=C(N/N=C/c1c[nH]c2ccccc12)c1ccccc1O | 7.77% (inactive) | 
COc1ccc(NS(=O)(=O)c2cc(NC(=O)COc3ccccc3F)ccc2OC)cc1 |  | 11.2 µM (active)
C=CC[C@@H](CC(=O)N[C@@H](CO)Cc1ccccc1)C(=O)NCCOC(=O)[C@@H](CC=C)CC(=O)OC(C)(C)C | 21.7% (inactive) | 
O=C(NCCc1ccc(F)cc1)c1ccc(S(=O)(=O)N2CCCCC2)cc1 | -27.2% (inactive) | 
Cc1nnc(NC(=O)c2ccc3nccnc3c2)s1 | 17.6% (inactive) | 
OCCN1CCN(CCO)C1=S | 3.26% (inactive) | 
O=C(Cn1cnc2ccccc2c1=O)Nc1cccc(S(=O)(=O)N2CCCCC2)c1 |  | 11.2 µM (active)
CCC(C)N(C(=O)Cn1nc(C)c([N+](=O)[O-])c1C)C1CCS(=O)(=O)C1 (stereo not given) | 35.7% (inactive) | 
CCCn1c(=N)n(CC(=O)c2ccc(Cl)c(Cl)c2)c2ccccc21 |  | 10 µM (active)
O=C(c1ccccc1[N+](=O)[O-])N1CCC2(CC1)OCCO2 | 17.8% (inactive) | 

Compound | activity change, negative = inhibition | Potency
CCOC(=O)CNC(=O)N1c2ccccc2Sc2ccccc21 | -3% (inactive) | 
O=C(COC(=O)c1cc[n+]([O-])cc1)Nc1ccc(Cl)c(C(F)(F)F)c1 | 0.896% (inactive) | 
CC1(C)CC[C@@]2(C(=O)O)C(C1)C1=CCC3[C@@]4(C)CC[C@H](O)C(C)(C)C4CC[C@@]3(C)[C@]1(C)C[C@H]2O (stereo not given in full) | 16.8% (inactive) | 
CC(C)(C)C(=O)CSc1ccc(S(=O)(=O)N2CCCC2)cn1 | 5.1% (inactive) | 
CCOc1ncccc1C(=O)Nc1ccc2c(c1)OCCO2 | -22.9% (inactive) | 
N#Cc1cccc(NC(=O)COC(=O)c2ccccc2C(=O)c2ccc(Cl)c([N+](=O)[O-])c2)c1 |  | 10 µM (active)
COc1ccc(CCN2C(=O)C(C)=C(C)C2=O)cc1OC | -11% (inactive) | 
COc1cc(C)ccc1OCC(=O)OCC(=O)c1ccc[nH]1 | 5.28% (inactive) | 
CCOC(=O)C1=C(c2ccccc2)NC(=S)NC1c1ccc(Cl)cc1 (stereo not given) |  | 11.2 µM (active)
CSc1nc(C)cc(SC(C(C)=O)C(=O)Nc2ccccc2)n1 (stereo not given) | 21.8% (inactive) | 
O=C(CCNC(=O)c1ccc(Br)cc1)NCCCc1ccccc1 | 24.9% (inactive) | 
CCCOc1ccc(C2=CSC3=NCCN23)cc1Cl |  | 11.2 µM (active)
CCCS(=O)(=O)N1CCC(CCOc2ccccc2)(C(=O)OCC)CC1 | -7.6% (inactive) | 
O=C(/C=C/c1ccccc1[N+](=O)[O-])OC1CCCCC1=O (stereo not given) | -0.487% (inactive) | 
Cc1ccc(S(=O)(=O)N2CCN(C(=O)COC(=O)/C=C/c3cccc(Cl)c3)CC2)c(C)c1 | -24.1% (inactive) | 
CC(=O)Nc1ccc(C(=O)NNC(=O)CCCCC(=O)NNC(=O)c2ccc(NC(C)=O)cc2)cc1 | 10.3% (inactive) | 
CC1(C)NC(=O)N(CC(=O)N2CCN(S(=O)(=O)c3ccccc3F)CC2)C1=O | 18.4% (inactive) | 
Cc1ccc(NC(=O)c2cc3ccccc3o2)cc1 | -10.5% (inactive) | 
O=C(Nc1ccncc1)c1ccc(Cl)c([N+](=O)[O-])c1 | -0.941% (inactive) | 
CCOc1ccccc1NC(=S)C(=C([O-])c1ccc2c(c1)OCCO2)[n+]1ccc(CC)cc1 | 6.44% (inactive) | 
Cc1c(-c2ccccc2)nc(N)c(C#N)c1-c1cccs1 | 17.7% (inactive) | 
CCOC(=O)[C@H]1[C@H]2COc3ccc(Br)cc3[C@@H]2N2C(=O)CN(C)C(=O)[C@@]12C | 47.2% (inactive) | 
CC(=O)Oc1ccc(OC(C)=O)c2c1C1C=CC2CC1 | -24.3% (inactive) | 
O=C(c1ccc2nc(N3CCOCC3)sc2c1)N1CCN(c2ccc(Cl)cc2)CC1 | -24.6% (inactive) | 
COc1ccc(C(=O)Nc2ccc(CN3CCOCC3)cc2)cc1 | 3.24% (inactive) | 

Compound | activity change, negative = inhibition | Potency
N=C(N)SCc1cccc2ccccc12 |  | 6.31 µM (active)
CCOC(=O)c1ccccc1OC(=O)Oc1ccccc1C(=O)OCC | -20.5% (inactive) | 
Cc1ccc(C(=O)CN2C(=O)NC3(CCOc4ccccc43)C2=O)s1 (stereo not given) | 7.99% (inactive) | 
CCOC(=O)C1CCN(C(=O)CSc2cc(=O)n(C)c3ccccc23)CC1 | 9.61% (inactive) | 
CCOC(=O)CCCNC(=O)CN1C(=O)NC(CCc2ccccc2)C1=O (stereo not given) | 12.1% (inactive) | 
COc1cc(NC(=S)NCc2ccco2)c(OC)cc1Cl | -10.1% (inactive) | 
COC(=O)[C@H](C)NC(=O)Nc1ccc(OC(F)(F)F)cc1 | 8.34% (inactive) | 
COc1ccc(-c2nn(-c3ccccc3)cc2/C=N/Nc2ccccn2)cc1OC |  | 10 µM (active)
CCN1CCN(c2nc(Nc3cc(OC)ccc3OC)nc(Nc3cc(OC)ccc3OC)n2)CC1 | -80% (inactive) | 
CCC1(C)NC(=O)N(CC(=O)N2CCN(c3cccc(Cl)c3)CC2)C1=O (stereo not given) | 7.91% (inactive) | 
CC(=O)Nc1ccc(NC(=O)COc2ncnc3ccccc23)cc1 | 25.3% (inactive) | 
O=C(CSc1nc2ccccc2c(=O)n1-c1ccccc1F)N1CCOCC1 | 9.53% (inactive) | 
O=c1[nH]c(CCl)nc2cc(-c3ccc(Cl)cc3)sc12 |  | 6.31 µM (active)
Cc1cccc(N2CC(C(=O)Nc3ccccc3N3CCCC3)CC2=O)c1C (stereo not given) | -0.701% (inactive) | 
CN(C(=O)c1cccc(NC(=O)Cc2ccc(NC(=O)C3CCCN(C(=O)C4CC4)C3)cc2)c1)C1CC1 (stereo not given) | 0.531% (inactive) | 
C=C(C)CNC(=O)c1ccc(OC2CCN(C(=O)COC)CC2)cc1 | 12.3% (inactive) | 
CCOC(=O)C1(CCOC)CCN(Cc2ccc(C(=O)OC)cc2)CC1 | 3.41% (inactive) | 
Cn1c(=O)n(C)c2cc(S(=O)(=O)N3CCCc4ccccc43)ccc21 | -14.2% (inactive) | 
Cc1csc(=O)n1CC(=O)OCC(=O)N(CC(C)C)c1c(N)n(Cc2ccccc2)c(=O)[nH]c1=O | 0.0195% (inactive) | 
CC(C)(C)n1ncc2c(=O)n(Cc3ccc(Cl)cc3)cnc21 |  | 11.2 µM (active)
O=C(CSc1n[nH]c(-c2cccs2)n1)N1CCCCC1 | -15% (inactive) | 
O=C(CCC(=O)c1ccccc1)NCc1cccc(C(F)(F)F)c1 | -0.719% (inactive) | 
Cn1c(=O)cc(SCC(=O)N2CCCC2)c2cc(Cl)ccc21 |  | 10 µM (active)
CCOC(=O)/C=C/c1ccc(C(F)(F)F)cc1S(=O)(=O)NC(C)(C)C | 4.83% (inactive) | 
CCOC(=O)c1ccccc1C(=O)N1CCOCCOCCOCC1 | 6.73% (inactive) | 

Compound | activity change, negative = inhibition | Potency
CC(=O)C[C@H](O)CC(=O)[C@@H]1OC(=O)[C@@H](C)C/C=C\Cc2ccccc21 | -6.09% (inactive) | 
CCCCOC(=O)Cn1c(=O)n(CC(=O)OCCCC)c2cc(C)ccc21 | 12.5% (inactive) | 
O=S(=O)(Nc1ncnc2sccc12)c1cccc(F)c1 | 22.3% (inactive) | 
CC1CN(Cc2ccccc2)C(=S)NC1=O (stereo not given) | 33.1% (inactive) | 
Cc1ccc(C2=CSC3=NS(=O)(=O)CCN23)cc1C | 2.87% (inactive) | 
OC(CNCC1CCCO1)Cn1c2ccc(Br)cc2c2cc(Br)ccc21 (stereo not given) |  | 35.5 µM (active)
COC(=O)c1sc(NC(=O)c2csc3c2CCCC3)nc1C |  | 11.2 µM (active)
O=C(CSC1=NS(=O)(=O)c2cc(F)ccc2N1)Nc1ccccc1F | 0.897% (inactive) | 
COc1ccc(-c2nc(CS(=O)(=O)CC(=O)NCc3cccc(Br)c3)c(C)o2)cc1 | 8.12% (inactive) | 
CCCCNC(=O)C(C)N(CCN(C)C)C(=O)CCCCCN1C(=O)NC(c2ccc(Cl)cc2)C(C(=O)OCc2ccccc2)=C1C (stereo not given) |  | 11.2 µM (active)
CCN(c1ccccc1)S(=O)(=O)c1ccc(C(=O)Nc2ccccc2OC)cc1 | -15.4% (inactive) | 
CCC(=O)c1ccc(OCC(=O)Nc2ccc(N3CCCCC3)cc2)cc1 |  | 11.2 µM (active)
CCC(C)(C)n1nnnc1C(c1cccs1)N1CCN(Cc2ccccc2)CC1 (stereo not given) | -14.5% (inactive) | 
CCOC(=O)N1CCN(C(c2cccnc2)c2ccc3cccnc3c2O)CC1 (stereo not given) | -17.6% (inactive) | 
CN(C)CC(O)COc1ccc(C(C)(C)c2ccc(OCC(O)CN(C)C)cc2)cc1 (stereo not given) |  | 10 µM (active)
O=C(CCCO)N/N=C/c1cc(Br)ccc1O | 12.6% (inactive) | 
CC(=O)N1CCc2c(sc(NC(=O)CCS(=O)(=O)c3ccc(C)cc3)c2C(N)=O)C1 | 11.6% (inactive) | 
CCC(C)C1(C2CCCC2)NC(=O)NC1=O (stereo not given) | 5.9% (inactive) | 
COc1cccc(-c2nc(CS(=O)CC(=O)NCc3ccc(F)cc3)c(C)o2)c1 (stereo not given) | -6.07% (inactive) | 
CCc1ccc(C(=O)NNC(=O)C2CCN(c3ncnc4sc(C)c(C)c34)CC2)cc1 |  | 12.6 µM (active)
OC(COc1ccccc1)CN1CCN(c2cccc(Cl)c2)CC1 (stereo not given) | 13.3% (inactive) | 
COc1ccc(OC)c(Nc2nc(-c3ccc(O)c(O)c3)cs2)c1 |  | 10 µM (active)
CCOC(=O)Nc1ccc2c(c1)N(C(=O)CCN1CCN(CCO)CC1)c1ccccc1CC2 | 6.1% (inactive) | 
COc1cc2c(cc1CNC[C@H]1O[C@@H](n3cnc(C(N)=O)n3)[C@H](O)[C@@H]1O)OCO2 | 7.98% (inactive) | 
Cc1cccc(-n2ncc3c(=O)[nH]c(SCC(=O)Nc4cc(C)on4)nc32)c1 | 0.218% (inactive) | 
